Experimental data: the supplement of paper PMC6555819

These sequences were tested on VDR homodimer (NR concentration 270 nM) (assay: PBM binding z-score (relative to random genomic background probes); higher = stronger binding; sequences stand for … in GC…GCGATTGACAGCGTAGAATGAAGG).
How it was run: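 Each nuclear receptor dimer, without ligand, was incubated for 1 h on custom Agilent 4×180K protein-binding microarrays. Binding was detected with antibodies against each partner (one per run), and scanned fluorescence was regression-normalized. The binding z-scores are referenced to random human genomic background probes.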

Row | Sequence | PBM binding z-score
1 | CCGACAGGGGCAAAGGTTACCATACTCAGTACGA | 0.724
2 | CGTCAAAGTTCAAGATAACGTAACAGAAAGCAGC | 3.57
3 | CTCGAAAGGTCGGTTGAGGTGAGTGTACGGATAA | 1.29
4 | GCAGACAGGTGAAACGCAGGTAACGCAGGGTGGC | -0.757
5 | AGAATGAGGTTACCAAAGATCACGGAAACGCTTG | 0.151
6 | CGAACTAGGTCCTCCAGGACAGTGAATACATTGA | -0.221
7 | TCTTGTAGATCAAGCAGCTTAAGAAAGCCTGAGT | -0.394
8 | TCTAGCAGGGCAGAGGGTCACTCAAGAGGTACGG | 0.66
9 | GCTTGTAGATCAAGGTTGAGAAAGACTAAGCTAA | -0.235
10 | AGTCAAAGTTCCGGACGAGGTAACGTAAAGCACG | -0.0573
11 | CCTTACGGGTCACTCCAGGGTATAGCATCGGAGT | 0.88
12 | ACTACTAGTTGAGACGAGGGCAACCGATAGGTTG | 0.599
13 | GCTGCTAGGTCAGGGTGGTCAGCTAACGGGTACG | 0.245
14 | GCTGTTAGTTGAAAGGGCAACCGAATGATTCTCG | -0.0381
15 | TGAATGAGGTTAAACATCAGGGAACGTGGCGTCG | 0.833
16 | TCGAGTAGGTTAGTGGCATTCAGAATGGCGTCGA | -0.54
17 | CCAACTGGGGCAAGGTTACCATAACGCACAGCCA | -0.0492
18 | TAGCCTAGGTCATGCGGGCCAGGATAGTGTCGGC | 0.706
19 | GCTGCTAGGTCTACTGATGGTCAGCTAAAGCTCG | -0.893
20 | ACAGACAGGAGAGTGAAGGTAACTCAGCTGGACG | -0.235
21 | GATACAGGGTCATGGCCAGAGTACGCGTATTGAT | 2.77
22 | GCTAGTTGGTCAGCAAAAGGTCACACACCGGTCG | 1.55
